An excerpt weighted towards active compounds, which were near 3% of everything screened.
15-hLO-2 inh = blocks human 15-lipoxygenase 2 activity; 0.56% of 110,000 active; purified 15hLO-2, xylenol orange hydroperoxide absorbance; Potency, µM (highest dose often 57.1 µM), for the others: at the highest dose activity change, negative = inhibition, actives largely listed as inhibitors; AID 881; O15296; note: potency is the fitted concentration of half-maximal effect; nearly all actives have a fitted effect of over 60% in size
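Enzyme 50 nM, AA 45 uM, 25 mM Hepes pH 7.5 + 0.01% Triton X-100; cpd preinc 15 min RT, rxn 90 min RT; stop/detect with 200 uM XO + 300 uM Fe(II) in 50 mM H2SO4, 30 min; A573/A405.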
IMPase inh = cell-permeable inhibitors of inositol monophosphatase (IMPase) | P97697 | CHO-M1 cells, IP1 accumulation, HTRF TR-FRET ratio | inhibition (IP1 accumulation), % at 46.1 µM | 120,000 tested, under 10 active | AID 901; active = well fitted curve in the direction sought with a large enough effect in the signal ratio, not every such curve was filed as active; inconclusive = small, poorly fitted or top-dose-only effect, or a change in a side signal; inactive = no such curve, though single readings can be large or run the other way; the % refers to the signal ratio;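 note: cells stimulated with carbachol in lithium chloride buffer; plate controls were DMSO basal wells for no effect and reference inhibitor wells for full effect; higher means more IMPase inhibition seen as more IP1 and lower FRET ratio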
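In this qHTS, compounds (final up to 46 uM) act on CHO-M1 cells that are then activated through the M1 receptor with carbachol, in pH 7.4 buffer containing 50 mM LiCl, for 30 min. IP1 accumulation is quantified by the IP-One immunoassay.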
12-hLO inh = inhibitors of human 12-lipoxygenase (ALOX12); purified 12-hLO, xylenol orange hydroperoxide absorbance; Potency, µM (doses to about 57.1 µM), without a hit: at the top dose activity change, negative = inhibition, hits mostly inhibitors; 0.12% of 150,000 active; note: potency is the fitted concentration of half-maximal effect; nearly all actives have a fitted effect of over 55% in size
Target sequence (P18054 whole entry, looked up): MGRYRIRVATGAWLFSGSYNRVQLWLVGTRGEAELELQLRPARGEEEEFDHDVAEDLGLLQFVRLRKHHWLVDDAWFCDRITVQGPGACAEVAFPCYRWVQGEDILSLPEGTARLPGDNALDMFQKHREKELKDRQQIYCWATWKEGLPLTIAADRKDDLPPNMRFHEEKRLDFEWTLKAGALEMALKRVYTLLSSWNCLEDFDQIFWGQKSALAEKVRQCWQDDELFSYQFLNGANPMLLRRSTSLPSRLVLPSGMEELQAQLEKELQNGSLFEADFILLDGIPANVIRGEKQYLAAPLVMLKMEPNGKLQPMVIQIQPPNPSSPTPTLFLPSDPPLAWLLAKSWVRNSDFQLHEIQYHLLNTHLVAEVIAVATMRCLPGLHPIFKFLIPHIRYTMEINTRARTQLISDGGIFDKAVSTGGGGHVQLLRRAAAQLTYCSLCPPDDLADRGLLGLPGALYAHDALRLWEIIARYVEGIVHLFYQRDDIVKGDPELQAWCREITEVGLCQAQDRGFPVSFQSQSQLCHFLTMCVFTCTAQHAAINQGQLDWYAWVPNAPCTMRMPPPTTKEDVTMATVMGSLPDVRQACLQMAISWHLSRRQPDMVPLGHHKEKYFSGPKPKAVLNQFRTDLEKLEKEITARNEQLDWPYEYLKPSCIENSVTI
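Xylenol orange chromogenic assay: hydroperoxide from 12hLO oxidises Fe(II), giving red-shifted Fe(III)-XO absorbance. Conditions: 150 nM enzyme, 40 uM arachidonic acid, 25 mM Hepes pH 7.0, 0.01% Triton X-100, 30 min, room temperature.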
PNC inhibitor = blocks assembly of the perinucleolar compartment | PC3M PTB-GFP, PNC prevalence imaging, 16 h; stronger effect = lower value | activity change (PNC), negative = inhibition, % at 10 µM | 3.1% of 140,000 active;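 active = readout at or below -70, meaning at least 70% loss of cells showing the perinucleolar compartment, a nuclear body marking cancer cells; inconclusive = readout between -30 and a set limit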;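 note: plate controls were DMSO wells for no effect and camptothecin positive control wells for full effect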
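Read-out is percentage of cells bearing a perinucleolar compartment, from automated 20x imaging of fixed, Hoechst-stained PC3M PTB-GFP cells. Cells were seeded 4 h, then exposed 16 h to compound (23 nl of library stock) in duplicate plates.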
* hit, by the source's call; [ ] = dose if it differs, or a comment. Unless noted, calls come from the whole dose curve; as a rule, active = well fitted curve in the direction sought with a large enough effect; inconclusive = small, poorly fitted or top-dose-only effect, or another doubt; inactive = no such curve, though single readings can be large; an effect the other way counts as inactive or inconclusive. Unless noted, % is set by controls: 0 for no effect and ±100 for the full control effect.

`CCOc1ccc(-n2c(N)c(C(=O)NCc3ccco3)sc2=S)cc1` gave 15-hLO-2 inh inconclusive, IMPase inh 11, 12-hLO inh -20% and PNC inhibitor -86*.
`C[C@@H](COc1ccc(/C=C\c2ccccc2)cc1)[N+](C)(C)C` gave 15-hLO-2 inh -7%, IMPase inh 22 and 12-hLO inh -6%.
For CCOC(=O)Cc1nnc(NC(=O)C(CC)Sc2nncn2C)s1 (configuration not stated) the results were 15-hLO-2 inh -1%, IMPase inh 7, 12-hLO inh 0% and PNC inhibitor -85*.
CCCN1C2CCCC1CC(NC(=O)Nc1cccc(C(C)=O)c1)C2 (configuration not stated) was read as 15-hLO-2 inh 9%, IMPase inh -8, 12-hLO inh 3% and PNC inhibitor inconclusive.
Screening N#CCCn1c(=O)c(-c2cccs2)nc2cnc(Oc3cccc(Cl)c3)nc21 returned 15-hLO-2 inh 3% and 12-hLO inh -4%.
For CN(C)CCNC(=O)/C=N/O the results were IMPase inh 4, 12-hLO inh 0% and PNC inhibitor -89*.
Clc1ccc(CSc2ncn[nH]2)cc1 was read as 15-hLO-2 inh 4%, IMPase inh 7, 12-hLO inh -3% and PNC inhibitor -21.
Screening O=C(C1CCN(c2ccc(N3CCOCC3)nn2)CC1)N1CCN(c2ccc(F)cc2)CC1 returned 15-hLO-2 inh 12%, IMPase inh 0, 12-hLO inh -3% and PNC inhibitor -22.
Screening CCn1c(SCC(=O)C(C)(C)C)nnc1-c1cnccn1 returned IMPase inh -1, 12-hLO inh 1% and PNC inhibitor -100*.
`COc1ccc(C(=O)NN=C(Cc2ccccc2)Cc2ccccc2)cc1OC` gave 12-hLO inh -1% and PNC inhibitor 9.
Cc1ccn2c(Nc3ccccc3C)c(-c3cccnc3)nc2c1 was read as IMPase inh 6.
For COC(=O)/C(=C1/Oc2cc(C)oc(=O)c2S1)C(F)(F)F the results were IMPase inh -3, 12-hLO inh -1% and PNC inhibitor -100*.
CC(C)NC(=S)Nc1ccc2cn[nH]c2c1 was read as 12-hLO inh -1% and PNC inhibitor -21.
For CCn1ncc(CNC(=O)c2cccc([N+](=O)[O-])c2)c1C the results were IMPase inh -10, 12-hLO inh -6% and PNC inhibitor -92*.
Screening Cc1ccc(C)n1NC(=O)c1cccs1 returned 15-hLO-2 inh -12%, IMPase inh 5, 12-hLO inh -3% and PNC inhibitor -117*.
Screening CN1CCN(c2ncncc2-c2cccnc2)CC1 returned 15-hLO-2 inh 10%.
CCOCCCNC(=O)Cn1ncc2c(=O)oc3ccccc3c21 was read as IMPase inh inconclusive, 12-hLO inh 0% and PNC inhibitor -12.
COc1cccc(CNc2ccc(N3CCCCC3)cc2)c1OC was read as 15-hLO-2 inh 25µM*, IMPase inh 4, 12-hLO inh -22% and PNC inhibitor -14.
CCOC(=O)c1[nH]c2c(c1C)C(=O)CC(c1ccco1)C2 (configuration not stated) was read as 15-hLO-2 inh -12%, IMPase inh 2, 12-hLO inh -11% and PNC inhibitor -108*.
`O=C(O)c1cccc(Oc2ccccc2[N+](=O)[O-])c1` gave 12-hLO inh -2% and PNC inhibitor -116*.
`c1ccc2c(c1)NC1(CCCC1)n1c-2nc2ccccc21` gave 15-hLO-2 inh -3%, IMPase inh -7, 12-hLO inh -8% and PNC inhibitor -15.

Screens: PubChem, National Center for Advancing Translational Sciences (NCATS)
